Laboratory results taken from PubChem BioAssay (EPA / NIEHS).
Several values for one entry are separate records, joined by “and”; a condition that tells them apart may be missing. Identical values can stand only once. Where a structure was tested more than once in an assay, its records may differ in their call. Activity calls are given as the source filed them. Rule for the calls: active = hit-call score of the fitted dose curve at least 0.9, where 1 is the maximum; inactive = score below 0.9.

Key:
[1] = read-out: Plasminogen activator inhibitor-1 (PAI1), SERPINE1 (gene 5054); assay: BSK_MyoF_PAI1: BioMAP Diversity Plus: MyoF Assay for Plasminogen activator inhibitor-1 (PAI1) Biomarker Activity (AID 2284256); conditions: primary human lung fibroblasts
Method in brief: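 Primary human lung fibroblasts treated with chemical for 24 h; PAI-1 levels quantified by ELISA relative to DMSO. Cytotoxicity was assessed in parallel cultures by SRB total-protein staining (0.1% SRB after 10% TCA fixation, 560 nm).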

[2] = read-out: Interleukin-8 (IL8), CXCL8 (gene 3576); assay: BSK_MyoF_IL8: BioMAP Diversity Plus: MyoF Assay for Interleukin-8 (IL8) Biomarker Activity (AID 2284261); conditions: primary human lung fibroblasts
Method in brief: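 Human lung fibroblast (MyoF system) cultures dosed for 24 h, then IL-8 measured by ELISA. Response taken relative to DMSO; parallel SRB total-protein staining for cytotoxicity.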

[3] = read-out: Decorin, DCN (gene 1634); assay: BSK_MyoF_Decorin: BioMAP Diversity Plus: MyoF Assay for Decorin Biomarker Activity (AID 2284265); conditions: primary human lung fibroblasts
Method in brief: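 Human lung fibroblast cultures were dosed for 24 h, and decorin was then measured by ELISA. Parallel cultures were stained with sulforhodamine B for total protein as a cytotoxicity check. Gain of signal was fitted relative to DMSO.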

[4] = BSK_MyoF_SRB: Viability Assessment in the BioMAP Diversity Plus: MyoF Assay (AID 2284267); conditions: primary human lung fibroblasts;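 note: total protein by SRB absorbance in parallel cultures as cytotoxicity measure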
Method in brief: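 Human lung fibroblasts, 24 h after chemical dosing; total protein measured by 0.1% sulforhodamine B staining after 10% TCA fixation, read at 560 nm, fitted relative to DMSO baseline.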

[5] = read-out: Matrix Metallopeptidase 1 (MMP1), MMP1 (gene 4312); assay: BSK_MyoF_MMP1: BioMAP Diversity Plus: MyoF Assay for Matrix Metallopeptidase 1 (MMP1) Biomarker Activity (AID 2284268); conditions: primary human lung fibroblasts
Method in brief: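 Human lung fibroblast primary cells; MMP1 measured by ELISA 24 h after dosing, fitted in the positive direction relative to DMSO. Parallel SRB staining (0.1%, after 10% TCA fixation, 560 nm) assesses overt cytotoxicity.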

[6] = read-out: Collagen I, COL1A1 (gene 1277); assay: BSK_hDFCGF_CollagenI: BioMAP Diversity Plus: hDFCGF Assay for Collagen I Biomarker Activity (AID 2284250); conditions: primary human foreskin fibroblasts
Method in brief: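 Primary human foreskin fibroblasts exposed to chemical for 24 h; Collagen I levels measured by ELISA. Cytotoxicity checked by SRB total-protein staining in parallel cultures.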

[7] = read-out: Interferon-inducible T-cell alpha chemoattractant (ITAC), CXCL11 (gene 6373); assay: BSK_hDFCGF_ITAC: BioMAP Diversity Plus: hDFCGF Assay for Interferon-inducible T-cell alpha chemoattractant (ITAC) Biomarker Activity (AID 2284251); conditions: primary human foreskin fibroblasts
Method in brief: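 Primary human foreskin fibroblasts (hDFCGF system) treated for 24 h; I-TAC quantified by ELISA. Gain-direction fitting versus DMSO; parallel SRB staining of total protein flagged overt cytotoxicity.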

[8] = read-out: Plasminogen activator inhibitor-1 (PAI1), SERPINE1 (gene 5054); assay: BSK_KF3CT_PAI1: BioMAP Diversity Plus: KF3CT Assay for Plasminogen activator inhibitor-1 (PAI1) Biomarker Activity (AID 2284252); conditions: primary human keratinocytes with fibroblasts
Method in brief: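 Human keratinocyte/foreskin fibroblast co-culture dosed for 24 h; PAI-1 measured by ELISA, fitted in positive direction against DMSO baseline. Parallel SRB total-protein staining (0.1% SRB, 560 nm) assesses overt cytotoxicity.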

[9] = read-out: Interleukin-8 (IL8), CXCL8 (gene 3576); assay: BSK_KF3CT_IL8: BioMAP Diversity Plus: KF3CT Assay for Interleukin-8 (IL8) Biomarker Activity (AID 2284254); conditions: primary human keratinocytes with fibroblasts
Method in brief: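 Human keratinocyte/foreskin fibroblast co-culture dosed 24 h; IL-8 measured by ELISA relative to DMSO. Parallel cultures stained with SRB for total protein to flag cytotoxicity.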

[10] = read-out: Vascular cell adhesion molecule 1 (VCAM1), VCAM1 (gene 7412); assay: BSK_BF4T_VCAM1: BioMAP Diversity Plus: BF4T Assay for Vascular cell adhesion molecule 1 (VCAM1) Biomarker Activity (AID 2284249); conditions: primary human bronchial epithelial cells with fibroblasts
Method in brief: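 Human bronchial epithelial cell and dermal fibroblast co-culture exposed 24 h. VCAM-1 measured by ELISA; parallel SRB total-protein staining for cytotoxicity. Fitted in positive direction relative to DMSO.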

[11] = read-out: Monocyte Chemoattractant Protein-1 (MCP1), CCL2 (gene 6347); assay: BSK_IMphg_MCP1: BioMAP Diversity Plus: IMphg Assay for Monocyte Chemoattractant Protein-1 (MCP1) Biomarker Activity (AID 2284253); conditions: primary human endothelial cells with macrophages
Method in brief: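 Human venular endothelial cells co-cultured with macrophages; MCP-1 measured by ELISA 24 hours post-dose and fitted against DMSO. Cytotoxicity monitored by SRB total-protein staining in parallel cultures.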

[12] = read-out: Macrophage Inflammatory Protein-1 Alpha (MIP1a), CCL3 (gene 6348); assay: BSK_IMphg_MIP1a: BioMAP Diversity Plus: IMphg Assay for Macrophage Inflammatory Protein-1 Alpha (MIP1a) Biomarker Activity (AID 2284255); conditions: primary human endothelial cells with macrophages
Method in brief: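 Co-culture of human venular endothelial cells and macrophages exposed to compounds for 24 h; MIP-1a measured by ELISA relative to DMSO. Cytotoxicity assessed in parallel cultures by sulforhodamine B total-protein staining at 560 nm.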

[13] = read-out: CD69, CD69 (gene 969); assay: BSK_IMphg_CD69: BioMAP Diversity Plus: IMphg Assay for CD69 Biomarker Activity (AID 2284257); conditions: primary human endothelial cells with macrophages
Method in brief: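 Human venular endothelial cells co-cultured with macrophages; CD69 quantified by ELISA 24 h after compound addition. Activity fitted in the positive direction relative to DMSO baseline; cytotoxicity tracked in parallel cultures via SRB total-protein staining.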

[14] = read-out: Eotaxin 3, CCL26 (gene 10344); assay: BSK_BF4T_Eotaxin3: BioMAP Diversity Plus: BF4T Assay for Eotaxin 3 Biomarker Activity (AID 2284258); conditions: primary human bronchial epithelial cells with fibroblasts
Method in brief: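 Co-culture of human bronchial epithelial cells and dermal fibroblasts, exposed to chemicals for 24 h versus DMSO. Eotaxin-3 quantified by ELISA; cytotoxicity checked in parallel cultures by sulforhodamine B total-protein staining.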

[15] = read-out: Monocyte Chemoattractant Protein-1 (MCP1), CCL2 (gene 6347); assay: BSK_BF4T_MCP1: BioMAP Diversity Plus: BF4T Assay for Monocyte Chemoattractant Protein-1 (MCP1) Biomarker Activity (AID 2284259); conditions: primary human bronchial epithelial cells with fibroblasts
Method in brief: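 Co-culture of bronchial epithelial cells and dermal fibroblasts dosed with chemical; MCP-1 measured by ELISA 24 h later. Activity fitted in positive direction versus DMSO; cytotoxicity checked by SRB staining in parallel cultures.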

[16] = read-out: Intercellular Adhesion Molecule 1 (ICAM1), ICAM1 (gene 3383); assay: BSK_BF4T_ICAM1: BioMAP Diversity Plus: BF4T Assay for Intercellular Adhesion Molecule 1 (ICAM1) Biomarker Activity (AID 2284260); conditions: primary human bronchial epithelial cells with fibroblasts
Method in brief: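 Co-culture of human bronchial epithelial cells and dermal fibroblasts exposed 24 h to chemical; cell-surface ICAM-1 quantified by ELISA. Parallel SRB total-protein staining assessed cytotoxicity; activity fitted relative to DMSO.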

[17] = read-out: CD90, THY1 (gene 7070); assay: BSK_BF4T_CD90: BioMAP Diversity Plus: BF4T Assay for CD90 Biomarker Activity (AID 2284262); conditions: primary human bronchial epithelial cells with fibroblasts
Method in brief: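 Co-culture of human bronchial epithelial cells and dermal fibroblasts, 24 h compound exposure. Cell-surface CD90 measured by ELISA relative to DMSO; parallel SRB total-protein staining for cytotoxicity.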

[18] = read-out: Interleukin-8 (IL8), CXCL8 (gene 3576); assay: BSK_BF4T_IL8: BioMAP Diversity Plus: BF4T Assay for Interleukin-8 (IL8) Biomarker Activity (AID 2284263); conditions: primary human bronchial epithelial cells with fibroblasts
Method in brief: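 Human bronchial epithelial cells with dermal fibroblasts co-culture; IL-8 measured by ELISA 24 hours after dosing, fitted vs DMSO. Cytotoxicity tracked in parallel cultures by SRB total-protein staining.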

[19] = read-out: Interleukin-1 alpha (IL1a), IL1A (gene 3552); assay: BSK_BF4T_IL1a: BioMAP Diversity Plus: BF4T Assay for Interleukin-1 alpha (IL1a) Biomarker Activity (AID 2284264); conditions: primary human bronchial epithelial cells with fibroblasts
Method in brief: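 Human bronchial epithelial cells co-cultured with dermal fibroblasts, dosed and read at 24 h. Secreted/surface IL-1α quantified by ELISA; gain-of-signal fitted relative to DMSO baseline. Parallel SRB total-protein staining tracked cytotoxicity.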

[20] = read-out: KRT18 (gene 3875); assay: BSK_BF4T_Keratin818: BioMAP Diversity Plus: BF4T Assay for Keratin 818 Biomarker Activity (AID 2284266); conditions: primary human bronchial epithelial cells with fibroblasts
Method in brief: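 Co-culture of human bronchial epithelial cells and dermal fibroblasts, chemical exposure 24 h. Keratin 8/18 measured by ELISA; positive-direction fit vs DMSO. SRB total protein run in parallel cultures for cytotoxicity.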

Measured: AC50

CCCCCCC=O
inactive: [1] | [2] | [3] | [4] | [5]

CCCC(C)C(=O)OCC (stereo not drawn)
inactive: [6] | [7] | [8] | [9]

Oc1c(Cl)cc(Cl)c(Cl)c1Cl
inactive: [2] | [5]
active: [1] 28.3 µM | [3] 37.4 µM | [4] 26.6 µM

Fc1ccc(Br)cc1
inactive: [1] | [2] | [3] | [4] | [5]

CC/C=C\CCOC(=O)c1ccccc1O
active: [1] 31.3 µM | [3] 20 µM | [4] 37 µM
inactive: [2] | [5]

c1ccc2c(c1)[nH]c1ccccc12
inactive: [1] | [2] | [3] | [4] | [5]

C[N+](C)(C)CCCNS(=O)(=O)C(F)(F)C(F)(F)C(F)(F)C(F)(F)C(F)(F)C(F)(F)C(F)(F)C(F)(F)F
inactive: [10] | [6] | [8] | [11] | [9] | [1] | [13] | [14] | [15] | [16] | [2] | [17] | [18] | [19]
active: [7] 47.1 µM and 49.6 µM | [8] 46.1 µM | [12] 50.5 µM and 56.9 µM | [1] 21.9 µM | [13] 8.01 µM | [19] 30 µM | [3] 9.66 µM and 11.2 µM | [20] 26.5 µM and 5.95 µM | [4] 37.6 µM and 38.7 µM | [5] 49.2 µM and 41 µM

CCOC(=O)C1=NOC(c2ccccc2)(c2ccccc2)C1
inactive: [1] | [2] | [3] | [4] | [5]

c1ccc(Nc2cccc3ccccc23)cc1
active: [6] 14.3 µM | [7] 30.1 µM and 30.3 µM | [8] 27.4 µM and 26.5 µM | [9] 31.6 µM and 29.4 µM
inactive: [6]

CC1(C)CC(O)CC(C)(C)N1[O]
inactive: [1] | [2] | [3] | [4] | [5]

C=CC(=O)NCOCCCC
inactive: [1] | [2] | [3] | [4] | [5]

CCNc1nc(NC(C)(C)C)nc(OC)n1
inactive: [1] | [2] | [3] | [4] | [5]

O=C(Oc1ccccc1)c1ccccc1C(=O)Oc1ccccc1
inactive: [1] | [2] | [3] | [4] | [5]

CC/C=C\C/C=C\C/C=C\CCCCCCCC(=O)OC
inactive: [3]
active: [1] 13.7 µM | [2] 20 µM | [4] 10.4 µM | [5] 36.5 µM

CC(C)[N+](C)(CCOC(=O)C1c2ccccc2Oc2ccccc21)C(C)C
inactive: [2] | [3] | [4] | [5]
active: [1] 0.0398 µM

Nc1nc(N)nc(-c2ccccc2)n1
inactive: [6] | [7] | [8] | [9]

CCCCCCCCCCCC(C)=O
inactive: [1] | [2] | [3] | [4] | [5]

CC(C)C(=O)OCCc1ccccc1
inactive: [6] | [7] | [8] | [9]

O=C(O)C(F)(F)C(F)(F)C(F)(F)C(F)(F)C(=O)O
inactive: [10] | [6] | [7] | [8] | [11] | [9] | [12] | [1] | [13] | [14] | [15] | [16] | [2] | [17] | [18] | [19] | [3] | [20] | [4] | [5]

CC(CCC(=O)O)(c1ccc(O)cc1)c1ccc(O)cc1
inactive: [6] | [7] | [8] | [9]

CCCCCCCO
inactive: [1] | [2] | [3] | [4] | [5]

Oc1ccccc1Cc1ccccc1O
inactive: [6] | [7] | [8] | [9]

C=C(C)C(=O)OCCCCCCCCCCCC
inactive: [1] | [2] | [3] | [4] | [5]

CCCCCCCCCCCC(=O)N(C)CC(=O)O
inactive: [6] | [7] | [8] | [9]

CC(Cl)COP(=O)(OCC(C)Cl)OCC(C)Cl (stereo not drawn)
inactive: [1] | [2] | [3] | [4] | [5]
